WRN helicase inh: qHTS for Inhibitors of WRN Helicase. Bifunctional 3'-5' exonuclease/ATP-dependent helicase WRN (Homo sapiens), Q14191. WRN helicase unwinding, fluorescent forked duplex, kinetic. Potency, µM (doses to about 114 µM), inactives show top-dose activity change, negative = inhibition, usual class: inhibitors. 0.46% of 360,000 active. AID 651768, 2012; also: potency is read from the fitted curve at half-maximal effect; % is scaled to controls: 0 for no effect and ±100 for the full control effect; nearly all actives have a fitted effect of over 55% in size
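WRN at 20 nM final preincubated with compound 15 min at room temperature; reaction started with 100 nM fluorophore/quencher forked duplex oligonucleotide and 2 mM ATP final. Unwinding followed kinetically by red fluorescence (ex 525, em 598 nm).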
Pol kappa inh-1: qHTS for Inhibitors of Polymerase Kappa | DNA polymerase kappa (Homo sapiens), Q9UBT6 | purified Pol kappa, fluorescent DNA synthesis assay, 10 min | Potency, µM (series often up to 107 µM), inactives show at the highest dose activity, negative = inhibition, actives largely listed as inhibitors | 0.53% of 400,000 active | AID 588579, 2011; also: potency is read from the fitted curve at half-maximal effect; % is scaled to controls: 0 for no effect and ±100 for the full control effect
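10 nM Pol kappa was preincubated with compounds for 15 min at room temperature. Reaction started with 50 nM (final) substrate. Fluorescence read kinetically at 0 and 10 min.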
Pol eta inh-1: qHTS for Inhibitors of Polymerase Eta. DNA polymerase eta (Homo sapiens), Q9Y253. recombinant Pol eta, fluorescent DNA replication assay. Potency, µM (series often up to 114 µM), for the others: at the top dose activity change, negative = inhibition, usual class: inhibitors. 1.2% of 390,000 active. AID 588591, 2011; also: potency is read from the fitted curve at half-maximal effect; % is scaled to controls: 0 for no effect and ±100 for the full control effect
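Pol eta at 10 nM preincubated with compounds 15 min at room temperature; reaction started with fluorescent substrate (50 nM final) and read kinetically at 0 and 10 min.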
POLI inh: qHTS for Inhibitors of Polymerase Iota; 1% of 390,000 active; Pol iota fluorescent replication assay, 10 min; DNA polymerase iota (Homo sapiens), Q9UNA4; Potency, µM (highest dose often 115 µM), for inactives: top-dose activity, negative = inhibition, actives largely listed as inhibitors; also: potency is read from the fitted curve at half-maximal effect
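Fluorescent replication assay read twice, at 0 min and 10 min after adding 50 nM (final) substrate. Enzyme (10 nM) and compounds were first incubated 15 min at room temperature; enzyme-free buffer wells were negative controls.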
Pol beta inh-1: qHTS Assay for Inhibitors of DNA Polymerase Beta; P06746; Pol beta primer extension/strand displacement, fluorescence kinetic; Potency, µM (doses to about 114 µM), for the others: at the highest dose activity change, negative = inhibition, hits mostly inhibitors; 1.3% of 340,000 active; AID 485314, 2010; also: potency is read from the fitted curve at half-maximal effect; % is scaled to controls: 0 for no effect and ±100 for the full control effect
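Homogeneous kinetic assay of primer extension and strand displacement by 10 nM Pol beta, preincubated 15 min at room temperature with compound before 50 nM substrate (final) was added. Read at 0 and 10 min; four-parameter Hill fit.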
PI5P4K alpha inh: qHTS for Inhibitors of phosphatidylinositol 5-phosphate 4-kinase (PI5P4K); AID 652105, 2013; Phosphatidylinositol 5-phosphate 4-kinase type-2 alpha (Homo sapiens), P48426; 1.2% of 330,000 active; max response, %; PI5P4Kalpha enzyme, ADP-Glo luminescence, 60 min; hits give low values; active = max response of -50% or lower; inconclusive = between -30% and -50%; inactive = -30% or higher; also: value at the top dose of about 77 µM; % is scaled to controls: 0 for no effect and ±100 for the full control effect
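Enzyme plus substrate dispensed, test compounds pinned in, then ATP (5 microM final) added. After 60 min at RT, ADP-Glo reagent 1 for 45 min and reagent 2 for 30 min preceded luminescence imaging.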
Pol beta inh-2: Inhibitors of DNA Polymerase Beta: Hit validation | shares compounds with Pol beta inh-1 | 87% of 250 active | AID 540280, 2011 | Potency, µM, hits mostly inhibitors | Pol beta primer extension/strand displacement, fluorescence kinetic; calls by dose curve; also: potency is read from the fitted curve at half-maximal effect
Klenow counter: Inhibitors of DNA Polymerase Beta: Hit Validation in Klenow Fragment Assay. Klenow exo- polymerase counter-screen, fluorescent DNA substrate. shares compounds with Pol beta inh-1. AID 540300, 2011. activity change, negative = inhibition, % at 57.1 µM. 250 tested, under 10 active
HIV RT inh: Inhibitors of DNA Polymerase Beta: Hit Validation in HIV-RT Assay | shares compounds with Pol beta inh-1 | HIV-1 RT polymerase activity, counter-screen | activity % (negative = inhibition, positive = activation), % at 57.1 µM | 250 tested, under 10 active | AID 540301, 2011
POLB inh gel: Inhibitors of DNA Polymerase Beta: Hit Validation in Radiolabeled Extension Assay; 91% of 110 active; AID 540325, 2011; inhibition, % at 10 µM; radiolabeled primer extension gel assay, phosphorimager; shares compounds with Pol beta inh-1;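 active = inhibition at 10 µM of 30% or more; inconclusive = no clear call, values can overlap the other calls; inactive = inhibition at 10 µM under 30%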
Pol iota confirm: qHTS for Inhibitors of Polymerase Iota: Confirmatory Assay for Cherry-picked Compounds. shares compounds with Pol kappa inh-1. Pol iota primer extension, TAMRA/BHQ fluorescence. Potency, µM, most hits filed as inhibitors. 77% of 1,500 active; also: potency is read from the fitted curve at half-maximal effect
Pol kappa inh-2: qHTS for Inhibitors of Polymerase Kappa: Confirmatory Assay for Cherry-picked Compounds; shares compounds with Pol eta inh-1; purified Pol-kappa, fluorescent strand-displacement substrate; Potency, µM, usual class: inhibitors; 76% of 920 active; also: potency is read from the fitted curve at half-maximal effect
Pol eta inh-2: qHTS for Inhibitors of Polymerase Eta: Confirmatory Assay for Cherry-picked Compounds; Pol eta primer extension, TAMRA/BHQ fluorescence, 10 min; shares compounds with Pol eta inh-1; Potency, µM, most hits filed as inhibitors; 64% of 2,600 active; also: potency is read from the fitted curve at half-maximal effect
* = called active by the depositor; [ ] = remark or other dose. Most compounds without a hit are left out; they make up all but 2.8% or so of the library. Unless noted, calls follow the shape of the dose curve; as a rule, active = well fitted curve in the direction sought with a large enough effect; inconclusive = small, poorly fitted or top-dose-only effect, or another doubt; inactive = no such curve, though single readings can be large; an effect the other way counts as inactive or inconclusive.

COc1cc(NC(=O)C(c2ccccc2)c2ccccc2)c(C(=O)O)cc1OC was read as WRN helicase inh -4%, Pol kappa inh-1 -8%, Pol eta inh-1 -14%, POLI inh 31%, Pol beta inh-1 56% and PI5P4K alpha inh -3.
Cc1cc2oc(C(=O)N(Cc3ccccc3)C3CCS(=O)(=O)C3)cc(=O)c2cc1C (stereo not given) was read as Pol kappa inh-1 20%, Pol eta inh-1 -5%, POLI inh 6% and Pol beta inh-1 27%.
Cc1oc(C(=O)O)cc1COc1cccc2cccnc12 was read as WRN helicase inh inconclusive, Pol kappa inh-1 inconclusive, Pol eta inh-1 8.9µM*, POLI inh 10µM*, Pol beta inh-1 10µM*, PI5P4K alpha inh -8, Pol beta inh-2 16*, Klenow counter -23, HIV RT inh 2, Pol iota confirm 67* and Pol eta inh-2 inconclusive.
Screening CCOC(=O)c1cnc(-n2[nH]c(C)cc2=O)[nH]c1=O returned WRN helicase inh 56µM*, Pol kappa inh-1 8.9µM*, Pol eta inh-1 inconclusive, POLI inh 0.89µM*, Pol beta inh-1 3.2µM*, PI5P4K alpha inh 2, Pol beta inh-2 32*, Klenow counter -30, HIV RT inh 8, POLB inh gel 89*, Pol iota confirm 27* and Pol eta inh-2 11*.
Cc1cc(C(F)F)n2nc(C(=O)Nc3sc4c(c3C(N)=O)CCC4)nc2n1 was read as WRN helicase inh -36%[57.1 µM], Pol kappa inh-1 inconclusive, Pol eta inh-1 20µM*, POLI inh 20µM*, Pol beta inh-1 16µM*, PI5P4K alpha inh inconclusive, Pol beta inh-2 32*, Klenow counter -13, HIV RT inh -14, POLB inh gel 18, Pol iota confirm inconclusive and Pol eta inh-2 inconclusive.
